# Source: PubChem BioAssay
# GBA activity = Glucocerebrosidase; purified enzyme, resorufin glucoside fluorescence (screen aimed at inhibitors), 20 min; Potency, µM; 48,000 tested, 1.1% active; in the data active = potency below about 15 µM; inconclusive = mostly about 16 µM to 33 µM;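 also: the screen sought inhibitors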
# Target sequence (P04062 whole entry, looked up): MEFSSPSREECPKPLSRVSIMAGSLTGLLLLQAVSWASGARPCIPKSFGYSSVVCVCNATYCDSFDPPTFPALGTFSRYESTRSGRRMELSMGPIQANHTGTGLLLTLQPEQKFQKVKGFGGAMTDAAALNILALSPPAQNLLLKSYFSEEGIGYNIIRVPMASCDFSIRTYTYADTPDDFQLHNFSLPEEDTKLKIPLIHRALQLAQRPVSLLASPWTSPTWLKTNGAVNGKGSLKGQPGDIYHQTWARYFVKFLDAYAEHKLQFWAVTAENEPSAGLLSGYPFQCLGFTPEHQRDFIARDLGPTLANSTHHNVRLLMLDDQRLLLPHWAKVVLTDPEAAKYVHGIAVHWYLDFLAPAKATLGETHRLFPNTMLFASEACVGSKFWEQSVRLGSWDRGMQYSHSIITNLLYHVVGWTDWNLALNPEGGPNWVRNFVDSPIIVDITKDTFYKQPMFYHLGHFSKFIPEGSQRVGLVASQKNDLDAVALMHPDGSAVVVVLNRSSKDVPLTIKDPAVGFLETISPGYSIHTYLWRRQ
#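 Wild-type enzyme at 0.2 nM final in 50mM citric acid/KH2PO4, 10mM sodium taurocholate, 0.01% tween-20, pH 5.9, with resorufin beta-D-glucopyranoside at 30 uM final. Compounds titrated, 20 min at RT, red fluorescence read; AC50 from titration.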
# PK Bst = Pyruvate Kinase; 51,000 tested, 1.2% active; Potency, µM; purified pyruvate kinase, luminescence ATP production; ribose 5-phosphate activator present at AC10; in the data active = potency below about 11 µM; inconclusive = mostly about 12 µM to 25 µM;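 the screen sought inhibitors and activators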;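 also: scaled between full activation by ribose 5 phosphate and full inhibition by luteolin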
# ERK AVP block = qHTS Assay for Inhibitors of the ERK Signaling Pathway using a Homogeneous Screening Assay; 72,000 tested, 0.99% active; Potency, µM (top dose mostly 57.5 µM), without a hit: at the highest dose activity, negative = inhibition, most hits filed as inhibitors; AID 995, 2007; HEK293-V1b, vasopressin-stimulated pERK AlphaScreen; also: % is scaled to controls: 0 for no effect and ±100 for the full control effect; nearly all actives have a fitted effect of over 55% in size
#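 Overnight-seeded V1b-HEK293 cells in 1% FBS got compound, then vasopressin (25 nM final, 5 min, 37C), then lysis buffer. AlphaScreen detection of phospho-ERK; activity normalized to basal and full-stimulation controls.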
# Luciferase inh = qHTS Assay for Inhibitors of Firefly Luciferase; AID 411, 2009; Potency, µM (top dose mostly 57.1 µM), without a hit: at the highest dose activity change, negative = inhibition, usual class: inhibitors; purified firefly luciferase, luminescence, 8 min; 72,000 tested, 2.2% active; also: % is scaled to controls: 0 for no effect and ±100 for the full control effect; nearly all actives have a fitted effect of over 40% in size
#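 Firefly luciferase (PKLight detection mix) with 10 uM ATP in pH 7.2 imidazole buffer (KCl, MgCl2, Tween 20, BSA). Compounds tested across a concentration series (qHTS). Luminescence read after 8 min at ambient temperature.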
# An asterisk follows results filed as active; i = inactive; ? = inconclusive; · = no result given; [ ] = dose if it differs, or a comment. Compounds with a hit are over-represented: about 3.9% of the library has one in this group of screens. Unless noted, calls follow the shape of the dose curve; as a rule, active = well fitted curve in the direction sought with a large enough effect; inconclusive = small, poorly fitted or top-dose-only effect, or another doubt; inactive = no such curve, though single readings can be large; an effect the other way counts as inactive or inconclusive. Potency is read from the fitted curve at half-maximal effect.
SMILES,GBA activity,PK Bst,ERK AVP block,Luciferase inh
C[C@@H]1Nc2ccc(Cl)cc2S(=O)(=O)N1,·,·,-19%,1%
Cc1ccc2[nH]c(-c3ccccc3)cc(=O)c2c1,·,·,-6%,5µM*
O=C(CSC1=NCCN1)c1ccccc1,·,·,1%[11.5 µM],2%[11.4 µM]
Cc1cc(C)n(CCOC(=O)c2sc3ccccc3c2Cl)n1,>15,i,-28%,16µM*
CN(C)c1ncc2nc(-c3cccs3)c(=O)n(CCC#N)c2n1,·,·,?,0%[11.4 µM]
Cc1ccc(C(=O)Nc2ncc(Cc3ccc(F)cc3)s2)o1,>77,·,6%,20µM*
N=c1n(Cc2ccccc2)c2ccccc2n1CC(O)c1ccco1 (centres undefined),>77,>57,-6%,-5%
CC(=O)[C@H]1CC[C@@H]2[C@]1(C)CC=C1[C@]23C=C[C@]2(C[C@H](O)CC[C@@]12C)[C@H](C(=O)O)[C@@H]3C(=O)O,·,·,5%[11.5 µM],4%[11.4 µM]
CCc1nnc(N2CCN(c3ncnc4c3oc3ccccc34)CC2)s1,>77,·,-17%,-1%
CCOC(=O)OCC1OC(C#Cc2ccccc2)C=CC1OC(=O)OCC (centres undefined),·,·,-3%[11.5 µM],·
CC(=O)c1c(C)[nH]c(C(=O)Nc2ccc(C)cn2)c1C,·,4.4*,16%,2.5µM*
O=C(Nc1cccnc1)Nc1ccc(Br)cc1Cl,·,>57,?,-3%
CN(Cc1ccccc1)c1nc2c(c(=O)n(C)c(=O)n2C)n1CCCc1ccccc1,?,>57,20µM*,-1%
COc1ccc(NC(=O)c2ccc3c(c2)OCO3)cc1Cl,>77,·,36%,3.2µM*
COc1ccc(-c2nc3cnc(N4CCN(C)CC4)nc3n(-c3ccc(OC)cc3)c2=O)cc1,·,·,20%,1%[11.4 µM]
CC(C)c1c(O)ccc2c1CCC1[C@@](C)(C=O)CCC[C@@]21C (some centres undefined),·,·,3%,·
COc1cccc(Cn2c(=O)cnc3cnc(Oc4ccccc4)nc32)c1,·,·,?,1%[11.4 µM]
CCOC(=O)c1c(NC(=O)c2nn(CC)cc2Br)sc(C)c1C,·,>57,-12%,-2%
COc1cc(NC(=O)CN2CCN(S(=O)(=O)c3ccc(C(C)C)cc3)CC2)cc(OC)c1,15*,>57,16%,1%
COc1ccc(NC(=O)c2cc3ccccn3n2)cc1,·,·,-19%,6.3µM*
CCc1nnc(NC(=O)c2ccc(S(=O)(=O)N(CC)Cc3ccccc3)cc2)o1,14*,>57,5%,-1%
C#CCCCO/N=C1/C[C@@H](O)[C@@H](O)[C@@H]2[C@@H]3C(=O)N(CCC(=O)OCC)C(=O)[C@H]3CC[C@@H]12,·,·,23%[11.5 µM],0%[11.4 µM]
COc1ccccc1NC(=O)c1cc2ccc(O)cc2o/c1=N\O,?,·,32µM*,?
C=Cc1c(C)c2cc3nc(cc4[nH]c(cc5nc(cc1[nH]2)C(C)=C5CCC(=O)O)c(CCC(=O)OC)c4C)[C@@]1(C)C3=CC=C(C(=O)OC)[C@H]1C(=O)OC (tested in a mixture with another compound),·,·,i,-4%[25.5 µM]
Cc1sc2ncnc(Sc3nnnn3-c3ccccc3)c2c1C,9.2*,>57,66%,-37%
SMILES,GBA activity,PK Bst,ERK AVP block,Luciferase inh
C[C@@H](C(=O)NCc1cccc2ccccc12)[C@H]1C[C@]1(C)[C@H](NC(=O)OCc1ccccc1)c1ccccc1,·,·,-4%,·
O=C(O)CCC(=O)c1ccc(Cl)cc1,·,·,16%[11.5 µM],-1%[11.4 µM]
Cc1ccc(Nc2nc(N)nc(CN3CCN(c4ccccc4)CC3)n2)cc1Cl,4.2*,>57,-22%,-1%
COc1cccc(NC(=O)c2oc3ccccc3c2NC(=O)c2ccc3c(c2)OCO3)c1,>77,i,11%,4µM*
O=C(c1ccc(Cl)s1)N1CCc2ccccc21,>77,·,2%,13µM*
Cc1cc(=O)oc2cc(OC3C=CC(C#CC(C)(C)C)OC3CO)ccc12 (centres undefined),·,·,29%[11.5 µM],·
CCOC(=O)C1=C(c2ccccc2)NC(SCC(=O)Nc2cccc(C)c2)=C(C#N)C1c1ccco1 (centres undefined),i,>57,21%,0%
COc1ccccc1Nc1nc(N)nc(CN2CCN(c3ccccc3)CC2)n1,6.8*,>57,-14%,3%
Clc1ccccc1-c1nc(-c2cccnc2)no1,i,?,-15%,13µM*
CCCCn1c(SCC(=O)OC)nc2c1c(=O)n(C)c(=O)n2C,>77,>57,16µM*,1%
COc1cccc(-c2cncnc2NCCN2CCOCC2)c1,·,·,6%,3%[2.29 µM]
O=C(Nc1cccnc1)c1ccccc1Oc1ccccc1,>77,>57,?,1%
Cc1cc(=O)[nH]c(SCCOc2ccc(OC(C)C)cc2)n1,>77,·,-9%,16µM*
CCC(=O)Nc1nc2cc(OC)ccc2s1,>77,·,-12%,?
FC(F)C(F)(F)C(F)(F)C(F)(F)c1cc(-c2ccccc2)n[nH]1,·,·,2.5µM*,-15%
COc1ccccc1N=c1oc2cc(O)ccc2cc1C(N)=O,·,·,-6%,7.9µM*
